Where a name gives a salt, the structure may show the parent alone.
What was measured:
Conditions in all cases: 20 µM; incubation time: 27 h, anaerobic, 37 °C;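 for the amine columns active = adjusted P below 0.05 in both replicates with a change the same way and a mean fold change under 0.8 or over 1.25; inactive = the rest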
[1] = system: Clostridium sporogenes DSM 1664; test: growth (OD595) fold change vs plate DMSO controls (fold change (ratio)); higher = more growth
How it was run: (§1)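 Growth is expressed as the fold change relative to the median of the DMSO control wells on each plate. Cultures in mGAM were grown anaerobically in 96-well plates for 27 h at 37 °C, shaken, and read at 595 nm. Readings were blank-subtracted, corrected for compound background with 20 µM compound solutions in water, and converted to OD with a calibration factor of 5. Fold changes above 1.5 were set to NA, and each value is the mean of 2 biological replicates.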

Escherichia coli IAI1 [2] = test: as above
How it was run: as §1

[3] = system: Klebsiella aerogenes DSM 30053; test: as above
How it was run: as §1

[4] = system: Ruminococcus gnavus DSM 108212; test: as above
How it was run: as §1

[5] = system: Klebsiella aerogenes DSM 30053; test: fold change of Histamine concentration vs plate DMSO controls (fold change (ratio)); higher = more amine produced, active = hit call of the paper (significant change in both replicates, either direction)
How it was run: (§2)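 Amine values are fold changes relative to DMSO-only wells on the same plate. They derive from 27 h, 37 °C anaerobic mGAM cultures of four gut bacterial strains in 80 µL wells, dosed at 20 µM final, or 50 µM final for sweeteners. Extraction of the whole culture, LC–triple-quadrupole MS in dynamic MRM mode, external calibration curves and within-batch drift correction were used, with 2 biological replicates averaged.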

[6] = system: Clostridium sporogenes DSM 1664; test: fold change of Tryptamine concentration vs plate DMSO controls (fold change (ratio)); higher = more amine produced, active = hit call of the paper (significant change in both replicates, either direction)
How it was run: as §2

[7] = system: Ruminococcus gnavus DSM 108212; test: as above
How it was run: as §2

Escherichia coli IAI1 [8] = test: fold change of Putrescine concentration vs plate DMSO controls (fold change (ratio)); higher = more amine produced, active = hit call of the paper (significant change in both replicates, either direction)
How it was run: as §2

[9] = system: Klebsiella aerogenes DSM 30053; test: as above
How it was run: as §2

Escherichia coli IAI1 [10] = test: fold change of Cadaverine concentration vs plate DMSO controls (fold change (ratio)); higher = more amine produced, active = hit call of the paper (significant change in both replicates, either direction)
How it was run: as §2

[11] = system: Klebsiella aerogenes DSM 30053; test: as above
How it was run: as §2

[12] = system: Ruminococcus gnavus DSM 108212; test: fold change of 2-Phenylethylamine concentration vs plate DMSO controls (fold change (ratio)); higher = more amine produced, active = hit call of the paper (significant change in both replicates, either direction)
How it was run: as §2

Compound	growth [1]	growth (Escherichia coli IAI1 [2])	growth [3]	growth [4]	fold change of Histamine concentration [5]	fold change of Tryptamine concentration [6]	fold change of Tryptamine concentration [7]	fold change of Putrescine concentration (Escherichia coli IAI1 [8])	fold change of Putrescine concentration [9]	fold change of Cadaverine concentration (Escherichia coli IAI1 [10])	fold change of Cadaverine concentration [11]	fold change of 2-Phenylethylamine concentration [12]
O=C1C=C(N(Cc2ccc(Cl)nc2)CC(F)F)CO1	0.968	1.01	0.997	0.923	1.02 (inactive)	1.15 (inactive)	1.1 (inactive)	0.94 (inactive)	1 (inactive)	0.933 (inactive)	1.01 (inactive)	1.15 (inactive)
CCOCn1c(-c2ccc(Cl)cc2)c(C#N)c(Br)c1C(F)(F)F	0.89	1	1.01	0.948	1 (inactive)	0.999 (inactive)	1.02 (inactive)	1.03 (inactive)	0.999 (inactive)	1.03 (inactive)	0.983 (inactive)	1.01 (inactive)
CCC(COC(=O)c1cc(OC)c(OC)c(OC)c1)(c1ccccc1)N(C)C (stereo unspecified) [Trimebutine]	0.842	0.979	0.999	0.868	0.944 (inactive)	0.936 (inactive)	1.06 (inactive)	0.928 (inactive)	1.01 (inactive)	0.997 (inactive)	1.01 (inactive)	1.04 (inactive)
CCNC1(c2cccs2)CCCCC1=O (stereo unspecified) [Tiletamine hydrochloride]	1.04	1	0.995	1.15	1.03 (inactive)	1.04 (inactive)	1.02 (inactive)	0.955 (inactive)	1.01 (inactive)	0.995 (inactive)	1.01 (inactive)	1 (inactive)
CC[C@@H](C(N)=O)N1CCCC1=O [Levetiracetam]	1.02	1.01	1.08	0.829	0.827 (inactive)	1.06 (inactive)	1.07 (inactive)	1.06 (inactive)	0.951 (inactive)	1.02 (inactive)	1.05 (inactive)	1.07 (inactive)
N#Cc1sc2c(=O)c3ccccc3c(=O)c=2sc1C#N	1.14	1.02	0.963	1.01	0.994 (inactive)	0.877 (inactive)	0.906 (inactive)	1.02 (inactive)	1.01 (inactive)	1.02 (inactive)	0.992 (inactive)	0.827 (inactive)
c1cc2ccc3cccc4ccc(c1)c2c34 [Pyrene]	1.01	0.96	0.997	0.936	0.993 (inactive)	0.953 (inactive)	1.03 (inactive)	1.01 (inactive)	1.05 (inactive)	0.969 (inactive)	1.03 (inactive)	1 (inactive)
CC(CCc1ccccc1)NC(C)C(O)c1ccc(O)cc1 (stereo unspecified) [Nylidrin]	0.853	1.13	1.21	1	1 (inactive)	0.986 (inactive)	0.929 (inactive)	1.03 (inactive)	1.05 (inactive)	0.961 (inactive)	1.02 (inactive)	0.902 (inactive)
CC[C@@]1([C@@H]2O[C@@H]([C@H]3O[C@@](O)(CO)[C@H](C)C[C@@H]3C)C[C@@H]2C)CC[C@H]([C@]2(C)CC[C@]3(C[C@H](O)[C@@H](C)[C@@H]([C@@H](C)[C@@H](OC)[C@H](C)C(=O)O)O3)O2)O1 [Monensin sodium salt]	0.0614	1.09	1	0.204	0.975 (inactive)	0.0398 (active)	0.0682 (active)	1.09 (inactive)	1 (inactive)	0.966 (inactive)	0.999 (inactive)	0.0948 (active)
CCNc1nc(Cl)nc(NC(C)C)n1	1.02	1.02	1	1.06	1.03 (inactive)	0.98 (inactive)	1.06 (inactive)	0.961 (inactive)	0.971 (inactive)	0.849 (inactive)	1 (inactive)	1.1 (inactive)
C=CCN1CC[C@]23c4c5ccc(O)c4O[C@H]2C(=O)CC[C@@]3(O)[C@H]1C5 [Naloxone hydrochloride]	1.22	1.04	1.03	1.24	1.04 (inactive)	1.01 (inactive)	0.998 (inactive)	1.02 (inactive)	0.997 (inactive)	0.994 (inactive)	0.997 (inactive)	0.985 (inactive)
O=P(Oc1ccccc1)(Oc1ccccc1)Oc1ccccc1 [Triphenyl PO4]	0.98	1.03	1.02	1.04	0.998 (inactive)	1.16 (inactive)	0.971 (inactive)	1.01 (inactive)	0.842 (inactive)	0.993 (inactive)	1.14 (inactive)	0.995 (inactive)
CC[C@H]1CCC[C@H](O[C@H]2CC[C@H](N(C)C)[C@@H](C)O2)[C@@H](C)C(=O)C2=C[C@@H]3[C@@H](C=C(C)[C@@H]4C[C@@H](O[C@@H]5O[C@@H](C)[C@H](OC)[C@@H](OC)[C@H]5OC)C[C@@H]34)[C@@H]2CC(=O)O1.CC[C@H]1CCC[C@H](O[C@H]2CC[C@H](N(C)C)[C@@H](C)O2)[C@@H](C)C(=O)C2=C[C@H]3[C@@H]4C[C@H](O[C@@H]5O[C@@H](C)[C@H](OC)[C@@H](OC)[C@H]5OC)C[C@H]4C=C[C@H]3C2CC(=O)O1	1.03	0.983	1.01	0.919	0.93 (inactive)	0.96 (inactive)	0.984 (inactive)	1.02 (inactive)	0.991 (inactive)	1.01 (inactive)	0.992 (inactive)	0.982 (inactive)

Reference: the supplement of paper PMC12494721
